Reference: article doi:10.1101/2025.02.07.636106

Each substance was assayed against Histone deacetylase 2 (UniProt Q92769) (assay: cross-link between two proteins; affinity purification or IP with mass spectrometry; cross-linking mass spectrometry).
Sequence of Histone deacetylase 2 (Q92769 whole entry): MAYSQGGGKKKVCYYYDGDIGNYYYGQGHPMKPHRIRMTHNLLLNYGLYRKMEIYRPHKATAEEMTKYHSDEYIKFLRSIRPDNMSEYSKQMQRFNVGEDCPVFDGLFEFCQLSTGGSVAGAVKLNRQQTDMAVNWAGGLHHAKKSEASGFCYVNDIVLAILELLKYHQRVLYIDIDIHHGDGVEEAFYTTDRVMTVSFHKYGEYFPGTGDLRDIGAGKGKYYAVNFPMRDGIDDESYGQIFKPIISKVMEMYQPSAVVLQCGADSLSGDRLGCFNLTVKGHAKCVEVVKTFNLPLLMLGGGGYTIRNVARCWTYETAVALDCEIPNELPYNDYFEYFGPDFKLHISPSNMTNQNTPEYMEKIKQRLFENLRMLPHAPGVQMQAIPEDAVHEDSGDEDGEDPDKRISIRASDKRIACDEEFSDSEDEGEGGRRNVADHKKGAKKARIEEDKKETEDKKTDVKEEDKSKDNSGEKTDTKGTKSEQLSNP

Listed as a hit, yes:
ATP-dependent chromatin remodeler CHD4, Q14839
Methyl-CpG-binding domain protein 3, O95983
Transcriptional repressor p66-beta, Q8WXI9
Histone-binding protein RBBP7, Q16576
